# FLuc inh – blocks purified firefly luciferase enzyme activity. P08659. purified P. pyralis luciferase, luminescence, biochemical. Potency, µM (series often up to 115 µM), hits mostly inhibitors. hit rate 2.5% among 76,000. AID 1347043; active means well fitted curve in the direction sought with a large enough effect; inconclusive means small, poorly fitted or top-dose-only effect, or another doubt; inactive means no such curve, though single readings can be large; an effect the other way counts as inactive or inconclusive; further: nearly all actives have a fitted effect of over 65% in size
#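 Biochemical qHTS: compound (6-point titration) added to 10uM D-luciferin plus 10uM ATP in Tris acetate pH 7.5 buffer with Mg, Tween-20 and BSA, then purified enzyme at 10nM; light output imaged.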
# hNpr1 antagonist – antagonists of human natriuretic peptide receptor Npr1; P16066; HEK293 hNpr1 GloSensor cGMP, ANP-stimulated luminescence; Potency, µM (top dose mostly 46.3 µM), hits mostly inhibitors; hit rate 1.6% among 76,000; AID 1347048; further: nearly all actives have a fitted effect of over 60% in size
#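 Compound pre-incubated 30 min at room temperature on GloSensor-loaded HEK293 cells stably carrying hNpr1 and the pGS-40F cGMP biosensor. Stimulation uses hNppA at 0.1 nM final; luminescence is taken at baseline and 20 min post-agonist.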
# NIH3T3 tox – cytotoxic compounds in NIH 3T3 cells | NIH 3T3 viability, CellTiter-Glo ATP luminescence, 48-72 h | Potency, µM (titrated, usually from 96.7 µM), usual class: inhibitors | hit rate 4.3% among 94,000; active means well fitted curve in the direction sought with a large enough effect; inconclusive means small, poorly fitted or top-dose-only effect, or another doubt; inactive means no such curve, though single readings can be large; an effect the other way counts as inactive or inconclusive; further: nearly all actives have a fitted effect of over 55% in size
#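 Cells were seeded at 400 per well, treated with pin-transferred compound, and kept 48 or 72 hr at 37 °C before CellTiter-Glo addition and luminescence imaging of cellular ATP.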
# HEK293 tox – HEK 293 cell cytotoxicity; hit rate 6.6% among 94,000; Potency, µM (titrated, usually from 115 µM), hits mostly inhibitors; HEK 293 viability, ATP luminescence (CellTiter-Glo), 48-72 h; AID 1345083; active means well fitted curve in the direction sought with a large enough effect; inconclusive means small, poorly fitted or top-dose-only effect, or another doubt; inactive means no such curve, though single readings can be large; an effect the other way counts as inactive or inconclusive; further: nearly all actives have a fitted effect of over 60% in size
#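 Cells seeded first (HEK 293, 250 cells/well), then compound added by pintool. Incubation ran 48 or 72 hr at 37 degree Celsius. CellTiter-Glo was added and luminescence imaged after 10 min at room temperature.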
# NPR1 antag cnf – hNpr1 antagonism, confirmation assay; shares compounds with hNpr1 antagonist; HEK293 hNpr1 cGMP GloSensor luminescence, ANP-stimulated; Potency, µM (highest dose often 57.6 µM), usual class: inhibitors; hit rate 76% among 1,400; further: nearly all actives have a fitted effect of over 70% in size
# NPR2 antag – antagonizes human Npr2, subtype selectivity check; shares compounds with hNpr1 antagonist; HEK293 hNpr2 GloSensor cGMP luminescence, CNP-stimulated; Potency, µM (top dose mostly 57.6 µM), most hits filed as inhibitors; hit rate 67% among 1,400; AID 1347046; further: nearly all actives have a fitted effect of over 70% in size
# Target sequence (P20594 whole entry, looked up): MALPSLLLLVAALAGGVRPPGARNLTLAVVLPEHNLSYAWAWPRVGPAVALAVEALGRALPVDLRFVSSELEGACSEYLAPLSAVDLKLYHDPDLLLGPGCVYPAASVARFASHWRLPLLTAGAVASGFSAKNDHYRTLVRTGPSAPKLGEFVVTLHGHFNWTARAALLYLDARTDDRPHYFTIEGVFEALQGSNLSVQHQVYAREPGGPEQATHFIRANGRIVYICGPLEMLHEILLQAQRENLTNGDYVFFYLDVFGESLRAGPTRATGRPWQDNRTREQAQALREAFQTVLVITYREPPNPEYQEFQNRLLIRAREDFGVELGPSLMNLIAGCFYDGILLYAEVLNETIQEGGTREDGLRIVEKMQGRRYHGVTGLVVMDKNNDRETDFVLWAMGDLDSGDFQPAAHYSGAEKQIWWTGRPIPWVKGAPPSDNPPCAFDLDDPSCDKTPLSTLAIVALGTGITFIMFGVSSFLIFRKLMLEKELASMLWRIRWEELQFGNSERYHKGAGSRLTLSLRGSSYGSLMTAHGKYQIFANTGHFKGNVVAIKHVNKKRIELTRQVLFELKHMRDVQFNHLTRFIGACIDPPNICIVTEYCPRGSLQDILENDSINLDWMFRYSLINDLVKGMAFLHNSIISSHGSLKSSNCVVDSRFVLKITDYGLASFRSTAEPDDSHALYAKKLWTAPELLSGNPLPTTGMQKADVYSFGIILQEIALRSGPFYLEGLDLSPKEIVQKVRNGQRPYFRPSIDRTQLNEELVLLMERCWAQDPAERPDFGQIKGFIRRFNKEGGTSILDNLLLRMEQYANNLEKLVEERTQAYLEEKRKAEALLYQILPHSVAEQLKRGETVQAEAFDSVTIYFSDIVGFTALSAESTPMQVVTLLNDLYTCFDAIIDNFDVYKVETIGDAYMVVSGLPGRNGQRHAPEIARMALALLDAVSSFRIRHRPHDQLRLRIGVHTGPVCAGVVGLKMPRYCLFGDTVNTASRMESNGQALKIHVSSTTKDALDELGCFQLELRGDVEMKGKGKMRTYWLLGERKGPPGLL
# FLuc counter – counter-screen for Npr1 antagonists: firefly luciferase inhibitors; shares compounds with hNpr1 antagonist; purified FLuc enzyme, luminescence, Km substrate; Potency, µM (titrated, usually from 57.6 µM), most hits filed as inhibitors; hit rate 0.7% among 1,400; AID 1347047; active means well fitted curve in the direction sought with a large enough effect; inconclusive means small, poorly fitted or top-dose-only effect, or another doubt; inactive means no such curve, though single readings can be large; an effect the other way counts as inactive or inconclusive; further: series mostly up to about 58 µM
# GloSensor cGMP – counter-screen for Npr1 antagonists: GloSensor control cell line; shares compounds with hNpr1 antagonist; HEK293 GloSensor cGMP, SNP-stimulated, luminescence; Potency, µM (doses to about 57.6 µM), actives largely listed as inhibitors; hit rate 69% among 1,400; AID 1347051; further: nearly all actives have a fitted effect of over 70% in size
# Hits are given with their value; n = inactive; u = inconclusive; x = no result shown. Sampled rows, rich in hits. Any-hit rate of the full collection: about 11%. Unless noted, the call rests on the fitted dose curve.
SMILES,FLuc inh,hNpr1 antagonist,NIH3T3 tox,HEK293 tox,NPR1 antag cnf,NPR2 antag,FLuc counter,GloSensor cGMP
O=C(Nc1ccc(F)cc1)c1ccc2c(c1)OCCN(c1ccccc1)C2,n,32µM,u,56µM,40µM,40µM,n,40µM
CCC(=O)NCc1cccnc1Oc1ccccc1OC,n,n,n,n,x,x,x,x
CC(=O)N1CC(CN2C(=O)c3c(c(C)nn3-c3ccccc3)C2C)C1 (stereo not drawn),x,x,n,u,x,x,x,x
COCCCNC(=O)c1nc2sccn2c1-c1ccccc1,x,x,n,n,x,x,x,x
Cc1ccc(CNC(=O)c2ccc3c(c2)CN(Cc2ccc(N(C)C)cc2)CCO3)cc1,n,11µM,u,u,24µM,27µM,n,27µM
O=C(NCc1ccccc1)c1ccc2c(c1)OCCN(c1ccccc1)C2,n,u,u,u,u,u,n,u
Cc1ccc(Cn2c(C3CCN(C(=O)c4ccc(C)c(F)c4)CC3)n[nH]c2=O)cc1,n,n,n,u,x,x,x,x
CCOC(=O)C1CCN(C(=O)c2ccc3nnc(C(C)(C)C)n3c2)CC1,x,x,n,n,x,x,x,x
O=C(CC1CCCCN(Cc2ccccc2)C1=O)N1CCN(c2ccc(F)cc2)CC1 (stereo not drawn),n,11µM,n,u,24µM,22µM,n,22µM
Cc1nn2c(c1-c1ccccc1Oc1ccccc1)N(C(=O)COc1ccccc1)CCC2,n,u,u,79µM,31µM,22µM,n,u
CN(Cc1ccccc1)C1CCCc2ccccc21 (stereo not drawn),n,n,n,n,x,x,x,x
O=C(CN1C(=O)NC(c2ccc(Cl)cc2)C2=C1COC2=O)Nc1ccc(Br)cc1F (stereo not drawn),n,u,28µM,35µM,24µM,u,n,27µM
COc1ccc(CC(=O)NC2CCN(C(=O)c3ccc(-c4ncccc4C#N)cc3)CC2)cc1,x,x,u,n,x,x,x,x
Cc1ccc(N2Cc3c(ncnc3N3CCC(O)CC3)CN(C)C2=O)cc1,n,n,n,n,x,x,x,x
O=C1NC2(CCN(Cc3ccc(OC(F)(F)F)cc3)C2)OCc2ccccc21 (stereo not drawn),n,u,n,79µM,22µM,22µM,n,17µM
Cc1nn2c(c1-c1ccccc1OCc1ccccc1)N(C(=O)COc1ccccc1)CCC2,n,u,11µM,40µM,17µM,12µM,n,n
COc1ccc(C(=O)N2CCC3(C2)C(=O)N(Cc2ccccc2)c2ccccc23)cc1 (stereo not drawn),n,5µM,u,u,17µM,17µM,n,11µM
O=C(NCC1CC1)c1ccc2oc(-c3cccnc3)nc2c1,x,x,n,n,x,x,x,x
Cn1ncc(N2CCCC(CC(=O)Nc3cccc(F)c3)C2)cc1=O (stereo not drawn),n,n,u,n,x,x,x,x
O=C(NCc1cccc(F)c1)C1CN(C2CCCCC2)C(=O)N1 (stereo not drawn),x,x,n,n,x,x,x,x
CC(C)(C)OC(=O)N1CC(NCc2ccc(-c3ccc(OC(F)(F)F)cc3)cc2)C1,x,x,u,u,22µM,22µM,n,17µM
Cc1nc(C)c(CC(=O)N2CCCC(C)(Cc3ccc4c(c3)OCO4)C2)s1 (stereo not drawn),n,14µM,n,28µM,19µM,22µM,n,17µM
Cc1ccc(C2Cn3nnc(C(=O)N4CCN(C(=O)c5ccc(N(C)C)cc5)CC4)c3CO2)cc1 (stereo not drawn),n,n,n,n,x,x,x,x
CN1C[C@@H](NC(=O)c2ccc3c(c2)OCO3)C[C@H]1c1nc(-c2ccc(Cl)cc2)no1,n,35µM,79µM,50µM,28µM,31µM,n,25µM
O=C(NC1CCN(c2cc(-c3ccc(Cl)cc3)[nH]n2)C1)c1ccccc1 (stereo not drawn),n,n,u,u,x,x,x,x

# High-throughput results from PubChem.
